Results taken from PubChem BioAssay (EPA / NIEHS).
Records with an inconclusive call do not appear. Calls of active or inactive are those of the source. Rule for the calls: active = hit-call score of the fitted dose curve at least 0.9, where 1 is the maximum; inconclusive = response in the unintended direction; inactive = score below 0.9.

Target: Estrogen-related receptor gamma (Homo sapiens) (UniProt P62508)
Experiment: ATG_ERRg_TRANS: Attagene TRANS-FACTORIAL HepG2 Assay for human Estrogen-Related Receptor gamma (ERRg) (AID 2282977);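 note: hits increase reporter signal over DMSO so potencies reflect activators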
Settings: HepG2 Attagene TRANS reporter, ERRg transactivation
Summary of the method: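 Exogenous NR-Gal4 chimera activity measured as reporter transcript induction after 24 h in transiently transfected HepG2 cells. RNA reverse-transcribed, PCR-amplified, 6-FAM-labelled and resolved by capillary electrophoresis; increase over DMSO baseline.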

Chain of Estrogen-related receptor gamma (Homo sapiens) (P62508 whole entry, looked up): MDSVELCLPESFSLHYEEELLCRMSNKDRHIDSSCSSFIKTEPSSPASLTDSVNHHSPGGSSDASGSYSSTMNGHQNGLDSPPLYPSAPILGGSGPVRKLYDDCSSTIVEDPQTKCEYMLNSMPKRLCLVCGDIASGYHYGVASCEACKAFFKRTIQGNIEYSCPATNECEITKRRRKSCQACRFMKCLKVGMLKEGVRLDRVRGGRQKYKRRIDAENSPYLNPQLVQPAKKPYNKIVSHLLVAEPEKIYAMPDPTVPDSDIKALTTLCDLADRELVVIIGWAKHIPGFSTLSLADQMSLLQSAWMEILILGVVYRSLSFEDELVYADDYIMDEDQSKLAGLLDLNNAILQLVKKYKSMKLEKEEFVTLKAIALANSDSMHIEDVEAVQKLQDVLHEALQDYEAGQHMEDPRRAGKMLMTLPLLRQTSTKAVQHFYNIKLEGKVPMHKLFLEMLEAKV

outcome, inactive:
CCO[Si](CCCNC(N)=O)(OCC)OCC, CC1(C)NC(=O)N(c2ccc([N+](=O)[O-])c(C(F)(F)F)c2)C1=O, CN(C)C(=O)C1(N2CCCCC2)CCN(CC[C@@]2(c3ccc(Cl)c(Cl)c3)CN(C(=O)c3ccccc3)CCO2)CC1, Clc1ccccc1C(c1ccccc1)(c1ccccc1)n1ccnc1, COCC(C)OCC(C)OCC(C)O (centres undefined), CC(C)(C)c1cc(/C=C2\SC(N)=NC2=O)cc(C(C)(C)C)c1O, Cc1cc2c(cc1C(F)(F)F)N(C(=O)Nc1ccc(Oc3cccnc3C)nc1)CC2, Cc1cn([C@H]2C[C@H](N=[N+]=[N-])[C@@H](CO)O2)c(=O)[nH]c1=O, NC(=O)c1nc(-c2cccc(-c3cc(F)ccc3OCC(F)(F)C(F)(F)F)c2)n[nH]1
